# Test results published in PubChem BioAssay AID540361 (National Center for Advancing Translational Sciences (NCATS), 2011).
# Records with an inconclusive call do not appear. Activity calls are given as the source filed them. The call rests on the fitted dose curve; in most records, active means well fitted curve in the direction sought with a large enough effect; inconclusive means small, poorly fitted or top-dose-only effect, or another doubt; inactive means no such curve, though single readings can be large or run the other way.
# Target: Alpha-galactosidase A (Homo sapiens) (UniProt P06280)
# Sequence (P06280 whole entry, looked up): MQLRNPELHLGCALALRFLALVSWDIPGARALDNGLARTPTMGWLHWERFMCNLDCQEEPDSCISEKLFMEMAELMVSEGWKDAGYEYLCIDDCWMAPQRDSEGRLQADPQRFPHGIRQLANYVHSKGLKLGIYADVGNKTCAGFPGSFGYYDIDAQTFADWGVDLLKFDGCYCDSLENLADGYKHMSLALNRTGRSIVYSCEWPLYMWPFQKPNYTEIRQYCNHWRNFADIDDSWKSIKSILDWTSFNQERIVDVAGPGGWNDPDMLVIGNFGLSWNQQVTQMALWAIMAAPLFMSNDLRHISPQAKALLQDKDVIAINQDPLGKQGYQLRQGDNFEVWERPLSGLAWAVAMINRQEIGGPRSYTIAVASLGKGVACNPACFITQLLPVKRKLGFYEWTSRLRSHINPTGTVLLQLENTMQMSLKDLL
# Assay: Activators of Human alpha-Glucosidase as a Potential Chaperone Treatment of Pompe Disease: Alpha-Galactosidase Counter Screen
# Settings: purified human alpha-galactosidase, 4-MU fluorogenic substrate; series mostly up to 57.1 µM
# From the text: Alpha-glucosidase is responsible for hydrolysis of terminal, non-reducing 1,4-linked alpha-D-glucose residues with release of alpha-D-glucose. It is a lysosomal hydrolase that is required for the degradation of a small percentage (1-3%) of cellular glycogen in human. Deficiency of this enzyme results in glycogen-storage disease type II (GSDII), also referred to as Pompe disease, an autosomal recessive disorder. Structurally normal glycogen is accumulated in lysosomes and cytoplasm in affected patients, primarily in muscle tissues. Excessive glycogen storage within lysosomes may interrupt normal functioning of other organelles and leads to cellular injury. In turn, this leads to enlargement and dysfunction of the entire organ involved (eg, cardiomyopathy and muscle weakness). It has reported that the improper folding and trafficking of alpha-glucosidase resulting from the genetic mutations may account for a significant number of Pompe patients. […] After screening for activators for alpha-glucosidase, we used this counter screen against alpha-galactosidase to test for specificity of the hits. NIH Chemical Genomics Center [NCGC] NIH Molecular Libraries Probe Production Centers Network [MLPCN] MLPCN Grant: MH086442-01 Assay Submitter (PI): Wei Zheng
# This is a fluorogenic enzyme assay with 4-methylumbelliferyl-[…] as the substrate and human alpha-galactosidase as the enzyme preparation. Upon the hydrolysis of this fluorogenic substrate, the resulting product, 1. 4-methyllumbelliferone, can be excited at 365 nm and emits at 440 nm which can be detected by a standard fluorescence plate reader. Data were normalized to the controls for basal activity (without enzyme) and 100% activity (with enzyme). In the AC50 values were determined from concentration-response data modeled with the standard Hill equation. Assay buffer: 50 mM citric acid (titrated with potassium phosphate to pH 5.0), 0.005% Tween-20, pH 5.0. (pH 5.0 is an optimal condition for this enzyme assay) 1536-well assay protocol for the human alpha-galactosidase: (1) Add 2 ul/well of enzyme (4 nM final) (2) Add 23 nL compounds in DMSO solution. The final titration was 0.7 nM to 77 uM. (3) Add 1 ul of substrate (400 uM final) (4) Incubate at room temperature for 20 min. (5) Add 2 ul stop solution (1M NaOH and 1M Glycine mixture, pH 10) (6) Detect the assay plate in a ViewLux plate reader (PerkinElmer) with Ex=365 nm and Em=440nm. Keywords: Alpha-glucosidase, Pompe Disease, pharmacological chaperone, chaperone therapy, high throughput screening, alpha-glucosidase inhibitor, MLSMR, MLSCN, NIH Roadmap, qHTS and NCGC
row,SMILES,outcome
1,O=S(=O)(c1ccc(Cl)cc1)N1CCN(c2nc(-c3cccs3)nc3ccccc23)CC1,inactive
2,CCCN1CNc2c(c(=O)[nH]c(=S)n2CCc2cc(C)ccc2C)C1,inactive
3,CCCN1CNc2c(c(=O)[nH]c(=S)n2CCC(C)(C)C)C1,inactive
4,CCCN1CNc2c(c(=O)[nH]c(=S)n2CCc2cccc(C)c2C)C1,inactive
5,COc1ccc(CCn2c3c(c(=O)[nH]c2=S)CN(C)CN3)cc1OC,inactive
6,CCCN1CNc2c(c(=O)[nH]c(=S)n2CCc2ccsc2)C1,inactive
7,CCCN1CNc2c(c(=O)[nH]c(=S)n2Cc2ccc(OC)c(OC)c2)C1,inactive
8,CCCN1CNc2c(c(=O)[nH]c(=S)n2CCc2c(C)cccc2C)C1,inactive
9,COc1ccc(C#Cc2c[nH]c(=O)c3cncnc23)cc1OC,inactive
10,CCCN1CNc2c(c(=O)[nH]c(=O)n2CCc2ccc(OC)c(OC)c2)C1,inactive
11,COc1ccc(CCn2c3c(c(=O)[nH]c2=S)CN(C(C)C)CN3)cc1OC,inactive
12,CCCN1CNc2c(c(=O)[nH]c(=S)n2CCc2ccc3c(c2)OCCO3)C1,inactive
13,O=S(=O)(c1ccc(Cl)cc1)N1CCN(c2nc(Nc3cc(Cl)ccc3O)nc3ccccc23)CC1,inactive
14,CCCN1CNc2c(c(=O)[nH]c(=S)n2CCc2ccc(C)c(C)c2)C1,inactive
15,COc1ccc(C#Cc2cnc(Cl)c3cncnc23)cc1OC,inactive
16,c1csc(-c2nc(NCC3CCCO3)c3ccccc3n2)c1 (stereo unspecified),inactive
17,COc1ccc(CCc2c[nH]c(=O)c3cncnc23)cc1OC,inactive
18,COc1ccc(CCn2c(=S)[nH]c(=O)c3c(C)cc(C)nc32)cc1OC,inactive
19,COc1ccc(CCn2c3c(c(=O)[nH]c2=S)CN(c2ccccc2)CN3)cc1OC,inactive
20,COc1ccc(CCn2c(=S)[nH]c(=O)c3nccnc32)cc1OC,inactive
21,OCCNc1nc(-c2cccs2)nc2ccccc12,inactive
